Assay results published in PubChem BioAssay (NCATS).
Records with an inconclusive call do not appear. Calls of active or inactive are those of the source. The call rests on the fitted dose curve; in most records, active means well fitted curve in the direction sought with a large enough effect; inconclusive means small, poorly fitted or top-dose-only effect, or another doubt; inactive means no such curve, though single readings can be large; an effect the other way counts as inactive or inconclusive.

Assays:
[1] = test system: Zika virus NS2B-NS3 protease (unlinked); experiment: Optimization of GU AMC qHTS for Zika virus inhibitors: Unlinked NS2B-NS3 protease assay (AID 1347151);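 further: series mostly up to about 52 µM; 0% = no-inhibitor control and -100% = no-enzyme control; nearly all actives have a fitted effect of over 80% in size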
How it was run: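 Noncovalent NS2B hydrophilic domain–NS3 protease complex (25 nM final) in 10 mM Tris-HCl pH 8.0, 0.01% Tween 20; AMC substrate, room temperature 15 min (~20% conversion); fluorescence change normalized, 4-parameter Hill fit.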

[2] = test system: Zika virus NS2B-NS3 protease; experiment: Primary screen GU AMC qHTS for Zika virus inhibitors (AID 1347154);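 further: 0% = no-inhibitor control and -100% = no-enzyme control; nearly all actives have a fitted effect of over 70% in size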
How it was run: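 Unlinked Zika NS2B hydrophilic domain–NS3 protease complex at 25 nM in 10 mM Tris-HCl pH 8.0, 0.01% Tween 20, with an AMC peptide substrate. Fluorescence change (340/450 nm) over 15 min at room temperature, normalized to controls, fitted to 4-parameter Hill.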

[3] = target: Lysine-specific demethylase 5B (Homo sapiens) (UniProt Q9UGL1); experiment: Optimization screen for KDM5B Histone Demethylases FDH coupled qHTS against the LOPAC library (AID 1347166); further: 0% is about no effect
Sequence of Lysine-specific demethylase 5B (Homo sapiens) (Q9UGL1 whole entry, looked up): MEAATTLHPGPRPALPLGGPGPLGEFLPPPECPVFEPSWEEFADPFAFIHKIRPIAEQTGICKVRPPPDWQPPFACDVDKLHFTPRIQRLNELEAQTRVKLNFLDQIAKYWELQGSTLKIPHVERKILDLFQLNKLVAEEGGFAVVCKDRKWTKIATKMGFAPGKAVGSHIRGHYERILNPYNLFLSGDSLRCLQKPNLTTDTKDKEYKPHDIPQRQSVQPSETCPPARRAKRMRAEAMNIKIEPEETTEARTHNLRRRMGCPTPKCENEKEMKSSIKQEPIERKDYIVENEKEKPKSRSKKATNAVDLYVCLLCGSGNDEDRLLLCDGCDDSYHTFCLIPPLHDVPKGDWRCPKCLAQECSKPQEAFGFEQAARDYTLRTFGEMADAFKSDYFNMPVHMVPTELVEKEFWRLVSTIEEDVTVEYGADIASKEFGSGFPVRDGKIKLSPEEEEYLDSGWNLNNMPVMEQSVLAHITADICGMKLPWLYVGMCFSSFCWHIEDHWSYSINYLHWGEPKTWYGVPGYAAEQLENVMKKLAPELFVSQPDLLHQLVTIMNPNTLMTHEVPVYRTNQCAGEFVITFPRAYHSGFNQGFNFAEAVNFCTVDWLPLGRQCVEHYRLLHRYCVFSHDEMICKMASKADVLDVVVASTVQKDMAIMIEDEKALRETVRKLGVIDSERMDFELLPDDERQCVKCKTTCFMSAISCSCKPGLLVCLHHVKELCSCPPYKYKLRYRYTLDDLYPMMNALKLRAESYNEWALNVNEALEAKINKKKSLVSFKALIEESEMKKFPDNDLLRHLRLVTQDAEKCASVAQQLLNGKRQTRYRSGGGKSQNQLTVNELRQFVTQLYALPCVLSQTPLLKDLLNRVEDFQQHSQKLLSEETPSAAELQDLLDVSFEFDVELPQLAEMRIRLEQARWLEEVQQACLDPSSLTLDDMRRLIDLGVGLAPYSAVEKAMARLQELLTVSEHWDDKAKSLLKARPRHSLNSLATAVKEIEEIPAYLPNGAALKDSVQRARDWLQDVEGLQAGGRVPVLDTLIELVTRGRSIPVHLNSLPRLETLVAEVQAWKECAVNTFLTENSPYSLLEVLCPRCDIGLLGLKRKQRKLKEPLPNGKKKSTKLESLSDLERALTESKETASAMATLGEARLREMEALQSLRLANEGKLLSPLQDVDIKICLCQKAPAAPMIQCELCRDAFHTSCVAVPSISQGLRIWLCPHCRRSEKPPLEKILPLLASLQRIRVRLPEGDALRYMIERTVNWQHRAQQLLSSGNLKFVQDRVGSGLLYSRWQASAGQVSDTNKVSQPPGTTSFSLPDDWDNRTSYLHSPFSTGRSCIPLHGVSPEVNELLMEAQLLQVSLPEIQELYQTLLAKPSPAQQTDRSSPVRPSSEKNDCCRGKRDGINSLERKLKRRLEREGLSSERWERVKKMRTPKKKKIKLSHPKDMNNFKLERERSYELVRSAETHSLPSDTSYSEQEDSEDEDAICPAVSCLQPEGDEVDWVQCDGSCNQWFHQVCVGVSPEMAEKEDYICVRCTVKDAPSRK
How it was run: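 KDM5BDeltaAP (200nM final) preincubated 10 min with compound, then 12.5uM H3K4Me3, 25uM a-ketoglutarate, ascorbate, Fe(II), NAD+ and FDH added; 50mM HEPES pH 7.5, 0.01% Tween-20. NADH fluorescence (340/450 nm) change over 30 min, room temperature.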

[4] = qHTS to identify inhibitors of the type 1 interferon - major histocompatibility complex class I in skeletal muscle: primary screen against the NCATS LOPAC collection (AID 1347405);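 further: lytic HiBiT luminescence reporting HLA-B protein level; on the % scale 0 is the no-effect control and ±100 the full control effect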
How it was run: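 Immortalized human C25cl48 myoblasts with HiBiT knocked into endogenous HLA-B*08:01 were stimulated with 4.0 ng/ml IFN-beta and given compounds in a 7-point, 1:4.3 titration from 46 uM final; after 24 hrs, lytic HiBiT luminescence was read.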

[5] = qHTS to identify inhibitors of the type 1 interferon - major histocompatibility complex class I in skeletal muscle: primary screen against the NCATS Pharmaceutical Collection (AID 1347407);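 further: luminescence of HiBiT knocked into endogenous HLA-B as interferon-induced MHC class I level; on the % scale 0 is the no-effect control and ±100 the full control effect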
How it was run: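 Immortalized human myoblasts (C25cl48) with HiBiT knocked into endogenous HLA-B*08:01 were stimulated with 4.0 ng/ml IFN-beta and treated with compounds ([…] top 46 uM) for 24 hrs at 37 C. HiBiT lytic luminescence read.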

[6] = qHTS for inhibitors of adenylyl cyclases using a fission yeast platform: a pilot screen against the NCATS LOPAC library (AID 1347410);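 further: plate controls were DMSO vehicle for no effect and DPI positive control for full effect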
How it was run: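 S. pombe CHP2027 (AC9-GNAS-PDE4D2) carrying PKA-repressed fbp1-GFP, incubated 18 h at 30C in EMM with LOPAC compounds at up to 57 uM. GFP gain-of-signal read by laser scanning cytometry; DMSO negative control.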

[7] = target: Protein phosphatase 1D (Homo sapiens) (UniProt O15297); experiment: RapidFire Mass Spectrometry qHTS Assay for Modulators of WT P53-Induced Phosphatase 1 (WIP1) (AID 1347424);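 further: amount of dephosphorylated VEPPL-S-QETFS peptide product formed by WIP1; series mostly up to about 63 µM; plate controls were DMSO wells for no effect and GSK830371 inhibitor control at 10 µM for full effect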
Sequence of Protein phosphatase 1D (Homo sapiens) (O15297 whole entry, looked up): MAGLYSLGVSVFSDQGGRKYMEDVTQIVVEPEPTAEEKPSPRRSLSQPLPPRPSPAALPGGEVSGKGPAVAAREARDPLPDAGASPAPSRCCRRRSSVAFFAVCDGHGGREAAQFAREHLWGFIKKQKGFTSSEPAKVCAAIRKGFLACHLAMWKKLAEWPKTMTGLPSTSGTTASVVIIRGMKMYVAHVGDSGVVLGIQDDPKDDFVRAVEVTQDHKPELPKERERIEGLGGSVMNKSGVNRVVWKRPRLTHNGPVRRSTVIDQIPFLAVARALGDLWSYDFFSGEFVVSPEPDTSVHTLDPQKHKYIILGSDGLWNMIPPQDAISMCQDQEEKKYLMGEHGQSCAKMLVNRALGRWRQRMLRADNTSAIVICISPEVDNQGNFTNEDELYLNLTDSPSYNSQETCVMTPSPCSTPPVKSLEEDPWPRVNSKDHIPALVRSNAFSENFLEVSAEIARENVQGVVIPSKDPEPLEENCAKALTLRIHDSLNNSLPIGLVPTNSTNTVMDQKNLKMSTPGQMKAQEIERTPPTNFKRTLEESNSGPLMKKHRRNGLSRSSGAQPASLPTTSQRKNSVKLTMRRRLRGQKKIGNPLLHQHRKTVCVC
How it was run: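 10 nM WIP1 preincubated with compounds 1 hr at room temperature in pH 7.5 Tris buffer with 30 mM MgCl2, 1 mM TCEP; 2 uM VEPPL-pS-QETFS phosphopeptide for 5 min, formic acid quench; dephosphorylated product quantified by RapidFire MS against labelled standard.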

[8] = target: Protein phosphatase 1D (Homo sapiens) (UniProt O15297); experiment: Rhodamine-PBP qHTS Assay for Modulators of WT P53-Induced Phosphatase 1 (WIP1) (AID 1347425); further: % of control where 0% means no effect
How it was run: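 WIP1 (5 nM final) was preincubated with compound for 1 hour at room temperature. It then dephosphorylated 10 uM VEPPL-pS-QETFS peptide in Tris-HCl pH 7.5 with 30 mM MgCl2. Released Pi was detected by 10 uM Rh-PBP fluorescence (ex 525/em 598 nm) read at 1-min intervals for 11 min, as delta f1 - f0.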

[9] = Validation qHTS assay for inhibitors of Activation Induced Cytidine Deaminase (AID): UDG Counterscreen signal (AID 1347427); further: 0% is about no effect
How it was run: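 Counterscreen read of UDG activity (2 U/mL, 4/3x) in the FRET deamination format with AID (1 uM, 4/3x), DJC20/DJC23 substrates (250 nM, 4x), 4 h at room temperature. NaOH stop, fluorescence at 560 ex/665 em.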

[10] = target: Single-stranded DNA cytosine deaminase (Homo sapiens) (UniProt Q9GZX7); experiment: Validation qHTS assay for inhibitors of Activation Induced Cytidine Deaminase (AID): AID signal (AID 1347429); further: on the % scale 0 is the no-effect control and ±100 the full control effect
Sequence of Single-stranded DNA cytosine deaminase (Homo sapiens) (Q9GZX7 whole entry, looked up): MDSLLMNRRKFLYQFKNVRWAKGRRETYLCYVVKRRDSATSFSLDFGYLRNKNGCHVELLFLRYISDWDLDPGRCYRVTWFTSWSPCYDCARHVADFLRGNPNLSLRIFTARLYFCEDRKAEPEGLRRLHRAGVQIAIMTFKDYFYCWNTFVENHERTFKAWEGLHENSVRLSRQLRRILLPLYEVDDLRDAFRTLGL
How it was run: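 AID and UDG were combined and compounds added at final up to 114 uM, then DJC20/DJC23 FRET substrate was added for 4 hr at room temperature. NaOH was then added for 30 min before fluorescence was read at 540/590 nm.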

[11] = test system: Zika virus NS2B-NS3 protease (linked construct); experiment: Primary screen NINDS Rhodamine qHTS for Zika virus inhibitors (AID 1347160); settings: outcome: dose series up to 57.1 µM; further: nearly all actives have a fitted effect of over 55% in size
How it was run: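 Purified NS2B-NS3 protease with the NS2B hydrophilic domain joined by a flexible linker (25 nM) in 10 mM Tris-HCl pH 8.0, 0.01% Tween 20, preincubated 15 min at RT with compound; Rhodamine110 peptide substrate 1.5 µM; fluorescence change over 15 min; 4-parameter Hill fit.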

NC(Cc1ccc(Cl)cc1)C(=O)O (stereo not drawn)
inactive: Potency [1] | activity change, negative = inhibition [2] -1.34% [at 0.59 µM] | Potency [3] | Potency [4] | activity change, negative = inhibition [5] 1.91% [at 0.727 µM] | outcome [6] | activity change, negative = inhibition [7] 4.3% [at 0.505 µM] | activity change, negative = inhibition [8] -2.63% [at 0.575 µM] | outcome [9] | Potency [10]

O=C(O)CP(=O)(O)O
inactive: Potency [1] | outcome [2] | Potency [3] | Potency [4] | Potency [5] | outcome [6] | Potency [7] | outcome [8] | outcome [9] | Potency [10]

O=c1[nH]c(=O)n([C@H]2C[C@H](O)[C@@H](CO)O2)cc1Br
inactive: Potency [1] | outcome [2] | Potency [3] | Potency [4] | Potency [5] | outcome [6] | Potency [7] | outcome [8] | outcome [9] | Potency [10]

COc1ccc(CCN(C)CCCC(C#N)(c2cc(OC)c(OC)c(OC)c2)C(C)C)cc1OC (stereo not drawn)
inactive: Potency [1] | outcome [2] | Potency [3] | Potency [4] | Potency [5] | outcome [6] | Potency [7] | outcome [8] | outcome [9] | Potency [10]

COc1ccc(CN(CCN(C)C)c2ccccn2)cc1
inactive: Potency [1] | outcome [2] | Potency [3] | Potency [4] | Potency [5] | outcome [6] | Potency [7]

c1ccc2c(c1)CCCC2C1=NCCN1 (stereo not drawn)
inactive: Potency [1] | outcome [2] | Potency [3] | Potency [4] | Potency [5] | outcome [6] | Potency [7] | outcome [8] | outcome [9] | Potency [10]

CCCCNc1c(C(=O)OCC)c(C)nc2c1cnn2CC
inactive: Potency [1] | outcome [2] | Potency [3] | Potency [4] | Potency [5] | outcome [6] | Potency [7] | outcome [8] | outcome [9] | Potency [10]

C[C@]12CC[C@@H]3c4ccc(O)cc4C[C@@H](CCCCCCCCCS(=O)CCCC(F)(F)C(F)(F)F)[C@H]3[C@@H]1CC[C@@H]2O (stereo partly drawn)
inactive: Potency [1] | outcome [2] | Potency [3] | Potency [4] | Potency [5] | outcome [6] | Potency [7] | outcome [8] | outcome [9] | Potency [10]

CCCN(CCC)CCc1cccc2c1CC(=O)N2
inactive: Potency [1] | outcome [2] | Potency [3] | Potency [4] | Potency [5] | outcome [6] | Potency [7] | outcome [8] | outcome [9] | Potency [10]

Fc1ccc(C(c2ccc(F)cc2)N2CCN(C/C=C/c3ccccc3)CC2)cc1
inactive: Potency [1] | outcome [2] | Potency [3] | Potency [4] | Potency [5] | outcome [6] | Potency [7] | outcome [8] | outcome [9] | Potency [10]

CCCN1C[C@H](CSC)C[C@@H]2c3cccc4[nH]cc(c34)C[C@H]21
inactive: Potency [1] | outcome [2] | outcome [11] | Potency [3] | Potency [4] | Potency [5] | outcome [6] | Potency [7] | outcome [8] | outcome [9] | Potency [10]
